Reference: the supplement of paper PMC4466140

Assays:
Experiment in all cases: SPOT peptide array binding signal intensity (averaged, normalized) (arbitrary units (background-subtracted, floor 0; scale differs between SH3 domains)); higher = stronger binding of the SH3 domain to the peptide
CaNbp2 = biological target: CaNbp2
Summary of the method: (§1)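 GST-fused SH3 domains, from four yeast species, were produced in E. coli BL21(DE3) and captured on glutathione Sepharose. Membranes of cellulose carrying synthetic 15-mer peptides, in which cysteines had been replaced by serines, were exposed to each domain at 10 μg/ml overnight at 4°C in TBS-based blocking buffer. After anti-GST antibody, an HRP anti-mouse secondary and luminol, spots were imaged and quantified using Genespotter. Binding signal is normalized and background-subtracted spot intensity, averaged over replicates, in arbitrary units that differ between domains.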

CaRvs167 = biological target: CaRvs167
Summary of the method: as §1

CaRvs167-3 = biological target: CaRvs167-3
Summary of the method: as §1

CaSho1 = biological target: CaSho1
Summary of the method: as §1

CaSla1-D1-D2 = biological target: CaSla1-D1-D2
Summary of the method: as §1

CaSla1-D3 = biological target: CaSla1-D3
Summary of the method: as §1

ScAbp1 = biological target: ScAbp1
Summary of the method: as §1

ScBbc1 = biological target: ScBbc1
Summary of the method: as §1

ScBem1-D1 = biological target: ScBem1-D1
Summary of the method: as §1

ScBzz1-D1 = biological target: ScBzz1-D1
Summary of the method: as §1

ScBzz1-D2 = biological target: ScBzz1-D2
Summary of the method: as §1

ScCyk3 = biological target: ScCyk3
Summary of the method: as §1

ScFus1 = biological target: ScFus1
Summary of the method: as §1

ScHof1 = biological target: ScHof1
Summary of the method: as §1

ScHse1 = biological target: ScHse1
Summary of the method: as §1

ScLsb1 = biological target: ScLsb1
Summary of the method: as §1

ScLsb2 = biological target: ScLsb2
Summary of the method: as §1

ScLsb3 = biological target: ScLsb3
Summary of the method: as §1

ScLsb4 = biological target: ScLsb4
Summary of the method: as §1

ScMyo3 = biological target: ScMyo3
Summary of the method: as §1

ScMyo5 = biological target: ScMyo5
Summary of the method: as §1

ScNbp2 = biological target: ScNbp2
Summary of the method: as §1

ScPex13 = biological target: ScPex13
Summary of the method: as §1

ScRvs167 = biological target: ScRvs167
Summary of the method: as §1

ScSho1 = biological target: ScSho1
Summary of the method: as §1

ScSla1-D1-D2 = biological target: ScSla1-D1-D2
Summary of the method: as §1

ScSla1-D3 = biological target: ScSla1-D3
Summary of the method: as §1

SpAbp1-D1 = biological target: SpAbp1-D1
Summary of the method: as §1

SpBbc1 = biological target: SpBbc1
Summary of the method: as §1

SpBzz1-D1 = biological target: SpBzz1-D1
Summary of the method: as §1

SpBzz1-D2 = biological target: SpBzz1-D2
Summary of the method: as §1

SpCyk3 = biological target: SpCyk3
Summary of the method: as §1

SpHof1 = biological target: SpHof1
Summary of the method: as §1

SpHof1-2 = biological target: SpHof1-2
Summary of the method: as §1

SpHof1-3 = biological target: SpHof1-3
Summary of the method: as §1

SpHse1 = biological target: SpHse1
Summary of the method: as §1

SpLsb1 = biological target: SpLsb1
Summary of the method: as §1

SpLsb4 = biological target: SpLsb4
Summary of the method: as §1

SpMyo1 = biological target: SpMyo1
Summary of the method: as §1

SpNbp2 = biological target: SpNbp2
Summary of the method: as §1

SpPex13 = biological target: SpPex13
Summary of the method: as §1

SpRvs167 = biological target: SpRvs167
Summary of the method: as §1

SpSla1-D1-D2 = biological target: SpSla1-D1-D2
Summary of the method: as §1

SpSla1-D3 = biological target: SpSla1-D3
Summary of the method: as §1

AgAbp1 = biological target: AgAbp1
Summary of the method: as §1

AgBbc1 = biological target: AgBbc1
Summary of the method: as §1

AgBem1-D1 = biological target: AgBem1-D1
Summary of the method: as §1

AgBzz1-D1 = biological target: AgBzz1-D1
Summary of the method: as §1

AgBzz1-D2 = biological target: AgBzz1-D2
Summary of the method: as §1

AgCyk3 = biological target: AgCyk3
Summary of the method: as §1

AgFus1 = biological target: AgFus1
Summary of the method: as §1

AgHof1 = biological target: AgHof1
Summary of the method: as §1

AgHse1 = biological target: AgHse1
Summary of the method: as §1

AgLsb1 = biological target: AgLsb1
Summary of the method: as §1

AgLsb4 = biological target: AgLsb4
Summary of the method: as §1

AgMyo5 = biological target: AgMyo5
Summary of the method: as §1

AgNbp2 = biological target: AgNbp2
Summary of the method: as §1

AgRvs167 = biological target: AgRvs167
Summary of the method: as §1

AgSho1 = biological target: AgSho1
Summary of the method: as §1

AgSla1-D1-D2 = biological target: AgSla1-D1-D2
Summary of the method: as §1

AgSla1-D3 = biological target: AgSla1-D3
Summary of the method: as §1

CaAbp1-D1 = biological target: CaAbp1-D1
Summary of the method: as §1

CaAbp1-D2 = biological target: CaAbp1-D2
Summary of the method: as §1

CaBbc1 = biological target: CaBbc1
Summary of the method: as §1

CaBem1-D1 = biological target: CaBem1-D1
Summary of the method: as §1

CaBzz1-D1 = biological target: CaBzz1-D1
Summary of the method: as §1

CaBzz1-D2 = biological target: CaBzz1-D2
Summary of the method: as §1

CaCyk3 = biological target: CaCyk3
Summary of the method: as §1

CaFus1 = biological target: CaFus1
Summary of the method: as §1

CaHof1 = biological target: CaHof1
Summary of the method: as §1

CaHse1 = biological target: CaHse1
Summary of the method: as §1

CaLsb1 = biological target: CaLsb1
Summary of the method: as §1

CaLsb4 = biological target: CaLsb4
Summary of the method: as §1

CaMyo5 = biological target: CaMyo5
Summary of the method: as §1

PPIPNAPLSPAPAVP
SPOT peptide array binding signal intensity (CaNbp2): 15.5 | SPOT peptide array binding signal intensity (CaRvs167): ≤ 0 | SPOT peptide array binding signal intensity (CaRvs167-3): 2.5 | SPOT peptide array binding signal intensity (CaSho1): 9 | SPOT peptide array binding signal intensity (CaSla1-D1-D2): ≤ 0 | SPOT peptide array binding signal intensity (CaSla1-D3): ≤ 0 | SPOT peptide array binding signal intensity (ScAbp1): 0.5 | SPOT peptide array binding signal intensity (ScBbc1): ≤ 0 | SPOT peptide array binding signal intensity (ScBem1-D1): ≤ 0 | SPOT peptide array binding signal intensity (ScBzz1-D1): 4 | SPOT peptide array binding signal intensity (ScBzz1-D2): 7.5 | SPOT peptide array binding signal intensity (ScCyk3): 2.5 | SPOT peptide array binding signal intensity (ScFus1): ≤ 0 | SPOT peptide array binding signal intensity (ScHof1): ≤ 0 | SPOT peptide array binding signal intensity (ScHse1): 1.5 | SPOT peptide array binding signal intensity (ScLsb1): 2.5 | SPOT peptide array binding signal intensity (ScLsb2): 4.5 | SPOT peptide array binding signal intensity (ScLsb3): ≤ 0 | SPOT peptide array binding signal intensity (ScLsb4): ≤ 0 | SPOT peptide array binding signal intensity (ScMyo3): 2660 | SPOT peptide array binding signal intensity (ScMyo5): 1550 | SPOT peptide array binding signal intensity (ScNbp2): 7.5 | SPOT peptide array binding signal intensity (ScPex13): 7.63e-06 | SPOT peptide array binding signal intensity (ScRvs167): ≤ 0 | SPOT peptide array binding signal intensity (ScSho1): ≤ 0 | SPOT peptide array binding signal intensity (ScSla1-D1-D2): ≤ 0 | SPOT peptide array binding signal intensity (ScSla1-D3): 1.25 | SPOT peptide array binding signal intensity (SpAbp1-D1): ≤ 0 | SPOT peptide array binding signal intensity (SpBbc1): 0.5 | SPOT peptide array binding signal intensity (SpBzz1-D1): ≤ 0 | SPOT peptide array binding signal intensity (SpBzz1-D2): 0.5 | SPOT peptide array binding signal intensity (SpCyk3): 1 | SPOT peptide array binding signal intensity (SpHof1): ≤ 0 | SPOT peptide array binding signal intensity (SpHof1-2): 1 | SPOT peptide array binding signal intensity (SpHof1-3): 1 | SPOT peptide array binding signal intensity (SpHse1): 23 | SPOT peptide array binding signal intensity (SpLsb1): ≤ 0 | SPOT peptide array binding signal intensity (SpLsb4): ≤ 0 | SPOT peptide array binding signal intensity (SpMyo1): 946 | SPOT peptide array binding signal intensity (SpNbp2): ≤ 0 | SPOT peptide array binding signal intensity (SpPex13): ≤ 0 | SPOT peptide array binding signal intensity (SpRvs167): ≤ 0 | SPOT peptide array binding signal intensity (SpSla1-D1-D2): ≤ 0 | SPOT peptide array binding signal intensity (SpSla1-D3): ≤ 0

PELAPKREAPKPPAN
SPOT peptide array binding signal intensity (AgAbp1): 0.5 | SPOT peptide array binding signal intensity (AgBbc1): ≤ 0 | SPOT peptide array binding signal intensity (AgBem1-D1): 7.5 | SPOT peptide array binding signal intensity (AgBzz1-D1): 34.5 | SPOT peptide array binding signal intensity (AgBzz1-D2): 12 | SPOT peptide array binding signal intensity (AgCyk3): ≤ 0 | SPOT peptide array binding signal intensity (AgFus1): 0.5 | SPOT peptide array binding signal intensity (AgHof1): 2.5 | SPOT peptide array binding signal intensity (AgHse1): ≤ 0 | SPOT peptide array binding signal intensity (AgLsb1): ≤ 0 | SPOT peptide array binding signal intensity (AgLsb4): ≤ 0 | SPOT peptide array binding signal intensity (AgMyo5): 560 | SPOT peptide array binding signal intensity (AgNbp2): 564 | SPOT peptide array binding signal intensity (AgRvs167): 2.83 | SPOT peptide array binding signal intensity (AgSho1): ≤ 0 | SPOT peptide array binding signal intensity (AgSla1-D1-D2): ≤ 0 | SPOT peptide array binding signal intensity (AgSla1-D3): 3 | SPOT peptide array binding signal intensity (CaAbp1-D1): ≤ 0 | SPOT peptide array binding signal intensity (CaAbp1-D2): 3.5 | SPOT peptide array binding signal intensity (CaBbc1): 73.2 | SPOT peptide array binding signal intensity (CaBem1-D1): 1 | SPOT peptide array binding signal intensity (CaBzz1-D1): 652 | SPOT peptide array binding signal intensity (CaBzz1-D2): 265 | SPOT peptide array binding signal intensity (CaCyk3): ≤ 0 | SPOT peptide array binding signal intensity (CaFus1): 14 | SPOT peptide array binding signal intensity (CaHof1): ≤ 0 | SPOT peptide array binding signal intensity (CaHse1): 0.5 | SPOT peptide array binding signal intensity (CaLsb1): ≤ 0 | SPOT peptide array binding signal intensity (CaLsb4): ≤ 0 | SPOT peptide array binding signal intensity (CaMyo5): 1.5 | SPOT peptide array binding signal intensity (CaNbp2): 1020 | SPOT peptide array binding signal intensity (CaRvs167): 0.667 | SPOT peptide array binding signal intensity (CaRvs167-3): ≤ 0 | SPOT peptide array binding signal intensity (CaSho1): ≤ 0 | SPOT peptide array binding signal intensity (CaSla1-D1-D2): ≤ 0 | SPOT peptide array binding signal intensity (CaSla1-D3): 1 | SPOT peptide array binding signal intensity (ScAbp1): 1 | SPOT peptide array binding signal intensity (ScBbc1): 17 | SPOT peptide array binding signal intensity (ScBem1-D1): ≤ 0 | SPOT peptide array binding signal intensity (ScBzz1-D1): 91 | SPOT peptide array binding signal intensity (ScBzz1-D2): 10 | SPOT peptide array binding signal intensity (ScCyk3): ≤ 0 | SPOT peptide array binding signal intensity (ScFus1): ≤ 0 | SPOT peptide array binding signal intensity (ScHof1): ≤ 0 | SPOT peptide array binding signal intensity (ScHse1): ≤ 0 | SPOT peptide array binding signal intensity (ScLsb1): ≤ 0 | SPOT peptide array binding signal intensity (ScLsb2): 0.5 | SPOT peptide array binding signal intensity (ScLsb3): ≤ 0 | SPOT peptide array binding signal intensity (ScLsb4): ≤ 0 | SPOT peptide array binding signal intensity (ScMyo3): 1310 | SPOT peptide array binding signal intensity (ScMyo5): 906 | SPOT peptide array binding signal intensity (ScNbp2): 1560 | SPOT peptide array binding signal intensity (ScPex13): 5 | SPOT peptide array binding signal intensity (ScRvs167): ≤ 0 | SPOT peptide array binding signal intensity (ScSho1): ≤ 0 | SPOT peptide array binding signal intensity (ScSla1-D1-D2): ≤ 0 | SPOT peptide array binding signal intensity (ScSla1-D3): 4.5 | SPOT peptide array binding signal intensity (SpAbp1-D1): 5 | SPOT peptide array binding signal intensity (SpBbc1): ≤ 0 | SPOT peptide array binding signal intensity (SpBzz1-D1): 9 | SPOT peptide array binding signal intensity (SpBzz1-D2): 0.5 | SPOT peptide array binding signal intensity (SpCyk3): 1 | SPOT peptide array binding signal intensity (SpHof1): 0.5 | SPOT peptide array binding signal intensity (SpHof1-2): 1.5 | SPOT peptide array binding signal intensity (SpHof1-3): 1 | SPOT peptide array binding signal intensity (SpHse1): 7.5 | SPOT peptide array binding signal intensity (SpLsb1): ≤ 0 | SPOT peptide array binding signal intensity (SpLsb4): ≤ 0 | SPOT peptide array binding signal intensity (SpMyo1): 1220 | SPOT peptide array binding signal intensity (SpNbp2): ≤ 0 | SPOT peptide array binding signal intensity (SpPex13): ≤ 0 | SPOT peptide array binding signal intensity (SpRvs167): ≤ 0 | SPOT peptide array binding signal intensity (SpSla1-D1-D2): ≤ 0 | SPOT peptide array binding signal intensity (SpSla1-D3): ≤ 0
